Mtb bLac sens = beta-lactam sensitization of Mtb H37Rv. inhibition, % at 25 µM. AID 434955. hit rate 0.27% among 330,000. M. tuberculosis H37Rv growth with meropenem, percent inhibition; call rule not given here;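 also: growth measured after seven days incubation then overnight dye step; 0% = bacteria only wells and 100% = bacteria with antibiotic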
UGM FP inh = inhibitors of M. tuberculosis UDP-galactopyranose mutase; P9WIQ1; purified UGM, fluorescence polarization probe displacement; inhibition, % at 10 µM; hit rate 0.06% among 320,000; AID 504406; in the data active = inhibition above about 10%, passing the limit was not always enough; inconclusive = no clear call, values can overlap the other calls
Target sequence (P9WIQ1 whole entry, looked up): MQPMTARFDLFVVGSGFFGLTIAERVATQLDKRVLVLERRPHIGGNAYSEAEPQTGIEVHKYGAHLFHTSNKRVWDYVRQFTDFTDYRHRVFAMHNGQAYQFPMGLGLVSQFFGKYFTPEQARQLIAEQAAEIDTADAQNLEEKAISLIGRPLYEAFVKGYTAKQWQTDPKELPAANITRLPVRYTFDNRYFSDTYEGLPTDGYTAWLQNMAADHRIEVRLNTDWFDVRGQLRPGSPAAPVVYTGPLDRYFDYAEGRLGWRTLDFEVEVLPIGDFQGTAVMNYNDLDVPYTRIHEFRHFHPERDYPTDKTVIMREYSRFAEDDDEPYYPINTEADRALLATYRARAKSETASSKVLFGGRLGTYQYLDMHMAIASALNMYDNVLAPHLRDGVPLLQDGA
Yp Topo-I inh = inhibitors of Yersinia pestis topoisomerase I; activity, % at 10 µM; hit rate 0.064% among 360,000; Y. pestis Topo-I cleavage product accumulation, plate reader; AID 504884; in the data active = activity above about 50%, passing the limit was not always enough; inconclusive = no clear call, values can overlap the other calls
Rv3671c inh = inhibits the M. tuberculosis serine protease Rv3671c | P9WHR9 | AID 2606 | inhibition, % at 5.96 µM | hit rate 0.048% among 320,000;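 also: extracellular domain of Rv3671c used as enzyme; 0% = enzyme with DMSO and 100% = no enzyme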
FadD28 FP inh = inhibitors of Mycobacterium tuberculosis FadD28 bisubstrate binding; inhibition, % at 12.5 µM; hit rate 0.22% among 360,000; FadD28 bisubstrate probe binding, fluorescence polarization; in the data active = inhibition above about 8.5%, passing the limit was not always enough; inconclusive = no clear call, values can overlap the other calls
PfHsp40 yeast = rescue of PfHsp40-mediated yeast toxicity; S. cerevisiae expressing PfHsp40, growth rescue, ATP luminescence; hit rate 0.68% among 340,000; growth rescue, % at 12.5 µM; in the data active = growth rescue above about 28%, passing the limit was not always enough; inconclusive = no clear call, values can overlap the other calls;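 also: yeast W303a lacking pdr1 and pdr3 grown in galactose medium; growth measured after three days at 30 °C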
Rv3671c confirm = Rv3671c protease inhibition, confirmation | shares compounds with Rv3671c inh | inhibition, % at 5.96 µM | hit rate 40% among 140 | AID 2761
The depositor's hits bear a star; u = inconclusive; x = not tested or not shown. Only some compounds are listed: those with a hit (about 0.98% of all), similar ones and a draw of the others. Rule as the data show it, unless noted: active = inhibition above about 38%; inactive = the rest.

SMILES | Mtb bLac sens | UGM FP inh | Yp Topo-I inh | Rv3671c inh | FadD28 FP inh | PfHsp40 yeast | Rv3671c confirm
O=C(NCc1ccco1)c1sc(=S)n2c1[nH]c(=O)c1ccccc12 | -2.6 | -0.7 | -5.2 | 2.7 | u | 1.5 | x
Cc1nc2ccccc2n2c(O)c(CC(=O)O)cc12 | 7.6 | 0.2 | -10.0 | 53.1* | 13.9* | 0.7 | 4.8
Cc1cc(NS(=O)(=O)c2ccc(Nc3nc(-c4sc(NC(=O)c5ccccc5)nc4C)cs3)cc2)no1 | 11.3 | -0.3 | x | 63.3* | x | x | 49.6*
C[n+]1c(-c2ccccc2)c2cc(N)ccc2c2ccc(N)cc21 | 99.9 | -1.4 | -16.1 | 74.2* | 13.5* | 128.1* | 90.4*
COc1ccc(-c2csc(C(O)c3cccc(OC)c3)n2)cc1 (configuration not stated) | x | x | 9.0 | x | -0.8 | x | x
Cc1cc(C)c2nc(NNC(=O)c3ccc(S(=O)(=O)N4CCCCC4)cc3)sc2c1 | -4.9 | -0.1 | 3.8 | 1.5 | 1.2 | -0.3 | x
O=C(Nc1cc(SCCO)cc([N+](=O)[O-])c1)c1ccco1 | -1.3 | 2.7 | 1.3 | -2.2 | 1.3 | -0.2 | x
O=[N+]([O-])c1cc(/C=N/Nc2nc3ccccc3[nH]2)c(O)cc1O | 7.5 | 0.2 | x | 60.1* | x | x | 28.8
CC12CCC(=O)N1C(C(=O)Nc1cc(C(F)(F)F)ccc1N1CCCCC1)CS2 (configuration not stated) | -2.2 | -2.3 | 19.9 | 39.6* | -1.2 | 0.6 | 0.4
CCOc1ccc(C2C=C(c3ccc(C)cc3)Nc3ncnn32)cc1 (configuration not stated) | 95.6 | -4.1 | x | 1.2 | x | x | x
CC1(NC(=O)N2CCCCC2)CCS(=O)(=O)C1 (configuration not stated) | 6.2 | -1.8 | 1.6 | -4.8 | 0.4 | -0.4 | x
CSCCC(NS(=O)(=O)c1ccc(C)cc1)C(=O)Nc1ccc(C)cn1 (configuration not stated) | -10.2 | 4.3 | 7.9 | 2.0 | -0.6 | 1.0 | x
O=C(N/N=C/c1cc(Br)c(O)c(Br)c1O)c1ccc2c(c1)OCCO2 | 6.3 | 1.7 | -21.5 | 41.7* | 12.4* | 152.1* | 21.1
CCC(=O)N1CCN(c2ccc(NC(=O)c3ccc4c(c3)OCO4)cc2)CC1 | -0.9 | 0.2 | -4.1 | -9.8 | -4.0 | 1.4 | x
Cn1c(O)c(/C=N/NC(=O)c2cc3ccccc3cc2O)c2ccccc21 | -5.5 | 1.3 | -13.9 | 47.2* | u | -0.6 | 22.0
Cc1cc(C)n2nc(SCC(=O)N/N=C/c3ccccn3)nc2n1 | 1.1 | 1.2 | -0.7 | 76.3* | -1.4 | 0.1 | -5.8
CCOc1ccc(C2CC=C(C(C)=O)CN2S(=O)(=O)c2ccc(C)cc2)cc1 (configuration not stated) | x | x | x | x | -6.7 | x | x
Cc1cccc2sc(NC(=O)c3cccc(S(=O)(=O)N4CCc5ccccc54)c3)nc12 | -8.7 | 1.1 | 3.6 | -4.9 | 0.7 | 0.7 | x
COCCCN1C(=O)c2ccc(C(=O)OCC(=O)N3CCN(c4ccccc4)CC3)cc2C1=O | -5.8 | -0.9 | 15.6 | 4.9 | -2.5 | 2.0 | x
COc1cc2nc(Nc3ccc(C)c(Cl)c3)nc(N)c2cc1OC | 100.0 | 4.2 | -47.3 | 74.2* | -4.6 | -1.6 | 74.2*
C(=N\Nc1nc2ccccc2[nH]1)/c1c[nH]c2ccccc12 | 89.7 | 3.2 | -18.7 | 41.2* | 4.0 | 0.3 | 91.8*
CC(C)Oc1ccc(CCC(=O)N/N=C/c2ccc3c(c2)OCO3)cc1 | 0.9 | 3.1 | -6.3 | 38.4* | -2.4 | -2.3 | -0.1
O=C(NCc1cccnc1)c1cc(C2CCCN(S(=O)(=O)c3ccccc3)C2)on1 (configuration not stated) | x | x | 1.6 | x | -2.0 | x | x
NC(COCc1ccccc1)c1csc(NC(=O)Nc2cccc(C(F)(F)F)c2)n1 (configuration not stated) | x | x | -17.6 | x | -5.7 | x | x
COC(=O)C1=C(c2ccc(OC(F)(F)F)cc2)C[C@@H]2CC[C@H]1N2C(=O)N1CCCC1 | 8.7 | 1.1 | 30.1 | 5.6 | -2.0 | 1.5 | x
SMILES | Mtb bLac sens | UGM FP inh | Yp Topo-I inh | Rv3671c inh | FadD28 FP inh | PfHsp40 yeast | Rv3671c confirm
Cc1ccc(-n2nc(C)c(Sc3ccccc3[N+](=O)[O-])c2N)cc1 | 14.5 | 0.4 | -14.2 | 0.2 | -0.1 | -1.0 | x
Nc1ccc(Nc2nc3ccccc3[nH]2)cc1 | -3.4 | -0.6 | -27.9 | 49.7* | -2.4 | -1.9 | 46.5*
CCCNS(=O)(=O)c1cc2c(cc1Br)CCN2C(=O)CC | x | x | 0.1 | x | 1.0 | 0.7 | x
O=c1[nH]nc(CNc2ccc(O)cc2)c2ccccc12 | -3.3 | -0.3 | -8.1 | 40.4* | 3.2 | 0.6 | -7.3
CN1C(=O)NC(c2ccccc2[N+](=O)[O-])C2=C1CCCC2=O (configuration not stated) | 0.4 | 11.6* | -0.6 | 74.4* | 6.5 | -1.7 | 37.9*
COc1ccc(-c2cc(C(F)(F)F)nc(S(=O)(=O)CCC(=O)N3CCOCC3)n2)cc1 | 46.5 | -1.5 | -8.2 | 59.7* | 0.6 | -1.5 | -6.8
Cc1nn(Cc2ccccc2)c(C)c1NC(=O)c1ccc([N+](=O)[O-])cc1[N+](=O)[O-] | -1.0 | -2.9 | -3.8 | 166.0* | -4.7 | -0.6 | -7.4
C(=N\Nc1nc2ccccc2[nH]1)/c1cccc2cccnc12 | 82.6 | -1.0 | 7.4 | 38.4* | -0.2 | -0.7 | 26.9
O=[N+]([O-])c1ccc(NCc2ccccc2)c2nonc12 | 5.7 | 7.3 | x | 49.4* | x | x | 42.6*
O=C(NCc1ccco1)c1cccc(Nc2nc3ccc(Br)cc3[nH]2)c1 | -3.1 | -0.1 | -18.1 | 40.3* | -10.5 | 0.6 | 43.7*
COc1cccc(CNC(=O)c2ccc(NC(=O)C3=CSCCO3)cc2)c1 | 7.7 | -2.5 | 6.9 | 60.8* | -3.1 | 0.3 | -5.9
CC1=C(C(N)=O)C(c2ccccc2)n2nc(-c3cccc(C)c3)nc2N1 (configuration not stated) | -2.9 | -0.9 | -2.8 | 64.8* | -2.4 | -0.3 | 59.5*
COc1ccc(N2CCN(C(=O)CCCCCn3c(=S)[nH]c4ccc(N5CCOCC5)cc4c3=O)CC2)cc1 | x | x | 13.8 | x | -0.1 | x | x
COc1ccc(CNC(=O)C2CCN(S(=O)(=O)c3ccc(N4CCCC4=O)cc3)CC2)cc1 | x | x | 14.2 | x | -2.1 | x | x
OC(c1ccccc1)c1nc(-c2cccc(C(F)(F)F)c2)cs1 (configuration not stated) | x | x | 2.0 | x | -1.6 | x | x
COc1ccc(-c2cc(-c3c(O)c(OC)c4occc4c3OC)[nH]n2)cc1 | 95.0 | -1.0 | 1.8 | 17.3 | -0.4 | 3.4 | x
O=C1c2c(O)cccc2Cc2cccc(O)c21 | -0.8 | -1.9 | -23.7 | 58.2* | -4.1 | 0.6 | 26.6
Cc1[nH]c2ccccc2c1/C=N/Nc1nc2ccccc2[nH]1 | 82.4 | 2.2 | -24.2 | 59.3* | 0.0 | 3.8 | 41.2*
CC(C)N1CCC(C)(C(=O)Nc2cccc(Oc3ccccc3)c2)C1 (configuration not stated) | x | x | 0.9 | x | -2.5 | x | x
CCOC(=O)N1CCN(S(=O)(=O)c2ccc(C(=O)N(CCN(CC)CC)c3nc4c(C)cccc4s3)cc2)CC1 | 1.0 | 5.9 | 45.3 | 5.6 | -4.7 | -1.3 | x
CSc1ccc(CN2CCC2(C)C(=O)NCc2cccs2)cc1 (configuration not stated) | x | x | 26.7 | x | -1.9 | x | x
CC(=O)c1cccc(NS(=O)(=O)c2ccc(N/C=C\C(=O)c3ccc(C)cc3)cc2)c1 | -9.9 | 0.8 | 13.4 | -20.9 | -3.8 | 0.6 | x
Cc1ccc(S(=O)(=O)N(C)C)cc1NC(=O)C1CCCN(C(=O)c2ccc(Cl)cc2)C1 (configuration not stated) | -6.8 | -0.5 | 23.3 | 1.5 | -0.5 | 0.2 | x

Source: PubChem (several laboratories)
